Bioassay records (PubChem)
USP7 block – human USP7 deubiquitinase inhibition; Q93009; purified USP7, Ub-rhodamine cleavage fluorescence; inhibition, % at 20 µM; hit rate 0.3% among 47,000; AID 1645854
USP8 inh – human USP8 deubiquitinase inhibition; inhibition, % at 20 µM; purified USP8, Ub-rhodamine cleavage fluorescence, 30 min; AID 1645853; hit rate 4.2% among 47,000
UCHL1 inh – blocks human UCHL1 ubiquitin-rhodamine cleavage | P09936 | purified UCHL1, Ub-rhodamine cleavage fluorescence | inhibition, % at 20 µM | hit rate 0.2% among 47,000
Target sequence (P09936 whole entry, looked up): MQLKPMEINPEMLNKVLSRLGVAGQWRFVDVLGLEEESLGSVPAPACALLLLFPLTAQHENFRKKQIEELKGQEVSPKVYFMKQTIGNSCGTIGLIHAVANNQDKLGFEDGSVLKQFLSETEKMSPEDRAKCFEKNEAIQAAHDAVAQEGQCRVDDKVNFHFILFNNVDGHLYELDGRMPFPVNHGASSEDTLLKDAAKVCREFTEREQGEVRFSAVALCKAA
USP10 block – human USP10 deubiquitinase inhibition; inhibition, % at 20 µM; purified USP10, Ub-rhodamine fluorescence, 60 min; Q14694; hit rate 1.1% among 47,000
* = called active by the depositor. Compounds with a hit are over-represented: about 4.6% of the library has one in this group of screens. Rule as the data show it: active = inhibition above about 30%; inactive = the rest.

SMILES	USP7 block	USP8 inh	UCHL1 inh	USP10 block
Cc1cccc(NC(=O)COc2coc(CN3CCc4ccccc4C3)cc2=O)c1	-0.2	34.5*	-1.5	-4.2
O=C(c1cc2c(s1)CCC2)N1CCc2ccccc21	-1.8	6.4	-2.4	7.4
Cc1ccccc1NC(=O)Cn1cc(-c2noc(-c3ccccc3)n2)nc1C	4.7	7.3	-0.1	9.3
c1ccc2oc(CN3CC[C@H](c4nnc(-c5ccncc5)o4)C3)cc2c1	-10.3	34.1*	-2.2	-5.9
O=C1CCCC[C@@H]2[C@H](CCN2Cc2ccc3ncccc3c2)N1Cc1ccccc1F	-5.8	47.2*	-10.4	-1.7
CCC(=O)N1c2ccc(S(=O)(=O)N3CCC4(CC3)OCCO4)cc2CC1C (configuration not stated)	7.8	0.9	0.8	0.4
COc1ccccc1CNC(=O)c1c(O)c2cnn(-c3cccc(C)c3)c2[nH]c1=O	-27.5	81.6*	6.6	29.9
CC(Sc1nc2ncc(Cl)cc2[nH]1)C(=O)Nc1ccc2c(c1)OCO2 (configuration not stated)	4.5	37.5*	1.2	-7.1
Cc1ccc(CNC(=O)c2cc3occc3c(Nc3ccccc3)n2)cc1	-6.0	57.3*	-3.7	-0.9
O=C(CCc1nc2ccccc2c(=O)[nH]1)Nc1ccc(Cl)cc1	-20.5	0.0	-3.9	-0.5
O=C(COC(=O)c1cc2ccccc2oc1=O)Nc1ccc(Cl)cc1F	-0.3	1.6	-1.2	8.6
COc1ccc(C2c3[nH]c4ccccc4c3C[C@@H]3C(=O)N(c4ccc5c(c4)OCCO5)C(=O)N23)cc1 (some centres not stated)	-73.6	-68.9	-79.8	-15.3
CC(C)CC1Nc2ccc(C(=O)NCCCN3CCCC3)cc2NC1=O (configuration not stated)	-11.1	84.5*	5.9	1.7
Cc1ccc2[nH]c(=O)c(-c3nc4ccccn4c3NCc3ccccc3)cc2c1	9.0	0.9	3.8	24.4
Cc1ccc(S(=O)(=O)c2nnn3c2nc(N2CCN(c4cccc(Cl)c4)CC2)c2ccccc23)cc1C	1.7	3.0	0.3	-0.3
Cc1ccc(S(=O)(=O)Nc2ccc3[nH]cc(Cl)c3c2)cc1	13.9	41.7*	6.7	8.9
CC1CCc2c(sc3ncnc(NC4CC4)c23)C1 (configuration not stated)	-14.5	15.4	-0.7	-0.3
Cc1nc(C2COCCN2C(=O)c2cc(C(C)(C)C)[nH]n2)cc(=O)[nH]1 (configuration not stated)	-0.8	-0.4	37.3*	2.3
CC(c1nc2ccccc2c(=O)[nH]1)N1CCN(C(c2ccccc2)c2ccccc2)CC1 (configuration not stated)	0.5	-11.9	0.0	0.6
O=C1CC(c2ccc(O)cc2)c2c(nc(-c3ccccc3)[nH]c2=O)N1 (configuration not stated)	7.2	7.8	3.1	2.5
c1ccc(-c2cc(-c3csc(-c4ccc5c(c4)OCCO5)n3)on2)cc1	9.9	-22.5	1.5	1.5
Cc1cc(C)nc(-n2nc(C)cc2NC(=O)c2cccc(Cl)c2)n1	1.5	-14.2	-0.8	0.1
Cc1cc(N2CCCC2c2cnc(-c3nccn3C)cn2)ncn1 (configuration not stated)	3.6	-82.5	0.8	-1.2
CNC(=O)[C@@H]1C[C@@H]2CN(C(=O)Nc3ccc(C)cc3)CCN2[C@@]12C(=O)Nc1ccccc12	-0.1	14.4	4.0	0.0
CC(C)(C)c1cc(C(=O)N2CCOCC2c2ccn[nH]2)n[nH]1 (configuration not stated)	0.1	0.5	-7.0	-2.0
SMILES	USP7 block	USP8 inh	UCHL1 inh	USP10 block
NS(=O)(=O)c1ccc(C(=O)Nc2cccc(-c3ccc4nncn4n3)c2)cc1	3.3	33.8*	3.2	1.5
CN(C)c1cccc(C(=O)NCc2nn(C)c3ccccc23)c1	6.1	25.0	4.8	-0.2
Cc1cc(C)c(C(=O)CSc2nnc(-c3ccccc3)o2)cc1C	-0.2	56.3*	-1.6	-4.2
COCCOc1ccc(C(=O)N[C@H](C)c2nc3cc(-c4ccccc4F)ncn3n2)cc1	0.5	2.9	-1.0	4.7
CC1CCc2c(sc(N)c2C(=O)NC2CCCC2)C1 (configuration not stated)	-28.2	37.1*	-18.7	-9.1
O=C(Cn1cc(C(=O)C2CC2)c2ccccc21)NCCOc1ccc(Cl)cc1	10.2	31.8*	0.0	1.1
CCc1nc2c(NS(=O)(=O)c3ccc(F)cc3)cccn2n1	-8.5	-10.5	-6.7	-9.5
O=S(=O)(NCc1csc2ccc(Cl)cc12)c1cccc2cccnc12	6.8	38.4*	0.0	3.5
Cc1cccc(-n2ccnc(SCC(=O)Nc3ccc(Cl)cc3F)c2=O)c1	17.3	48.8*	4.4	22.5
Cc1ccnc(SCc2cc(=O)c(OC(=O)c3c(F)cccc3Cl)co2)n1	8.1	31.1*	6.2	0.3
CC(C)OC(=O)c1cc2c(ccn2C)n1CC(=O)N(Cc1ccc(Cl)cc1)c1ccccc1	-22.3	66.6*	-0.7	-4.5
CCOc1ccc(NCc2nc3ccccc3n2Cc2ccccc2)cc1	-32.4	41.7*	3.4	2.4
Cc1ccc(-n2cc(C(=O)NCc3ccccn3)nn2)cc1C	4.6	14.9	5.2	2.9
CCCCCCCCCC(CCCCCCCCCC(=O)O)O[C@H]1O[C@@H](COC(C)=O)[C@H](O)[C@@H](OC(=O)CC(=O)O)[C@H]1O (some centres not stated)	-43.2	6.9	2.3	40.6*
O=C(NCC1(O)CCOc2ccccc21)c1ccc(F)c(F)c1 (configuration not stated)	-3.5	-16.7	-0.3	-1.5
CCOc1ccccc1NC(=O)CCn1cnc2ccccc2c1=O	4.7	-109.5	2.6	2.9
COc1cc(CO)cc2c1C(=O)c1c(O)cc(O)cc1C2=O	5.4	4.5	2.6	2.8
O=C(COC(=O)c1ccc(NS(=O)(=O)c2ccc(F)c(F)c2)cc1)Nc1ccc(OCc2ccccc2)cc1	3.9	1.8	0.1	53.4*
COc1ccccc1Nc1ncc(C(=O)NCc2ccc(F)cc2)c2ccccc12	6.7	71.1*	3.5	6.7
O=c1ccc(-c2nnc3c4ccccc4c(Cc4ccccc4)nn23)n[nH]1	-2.3	59.3*	4.4	5.2
Cc1cc(C)nc(NC(=O)c2ccco2)n1	2.0	14.8	1.3	1.7
Cc1cc(N2CCCCC2)nc2ccc(NC(=O)c3ccco3)cc12	-34.6	58.1*	-24.7	-10.4
CCOC(=O)c1ccc(NC(=O)Cn2c(=O)n(CC(=O)NCc3ccco3)c(=O)c3ccccc32)cc1	-3.1	10.9	0.5	35.1*
CN1[C@@H](CCC(=O)NCc2cccnc2)CNC(=O)[C@@H]2[C@H]1CCN2Cc1ccccn1	-23.2	-25.5	-8.3	-2.2
COc1cc(Cl)ccc1Nc1ncc(C(=O)Nc2ccc3c(c2)OCO3)c2ccccc12	9.5	38.8*	2.2	5.5
COc1cc(C2=NO[C@]3(C(=O)Nc4ccccc43)[C@H]2C(=O)c2ccco2)ccc1OCC#N	-5.4	-87.3	2.5	-5.0
c1ccc(CNc2ccc(-c3ccccc3)nn2)cc1	8.0	56.8*	4.3	10.0
